Out of some 52,000 compounds screened, about 4,300 (8.3%) were called active. This is one part of a sample in which actives are shown more often than they occur. Values without a mark were called inactive. Cut-off read from the data, not from the text of the source: active = survival mostly below about 52% (no sharp cut-off); inactive = mostly above about 56%.
Tested on: DeltatarO mutant
Assay: S. aureus survival, RN4220 and DeltatarO strains – OD600, teichoic acid synthesis inhibitors, primary screen (AID 463173)
Details: S. aureus RN4220 wild type/DeltatarO growth, OD600, 18 h, hits give low values, screened at 18.75 µg/mL (by protocol)

SMILES | survival
CC(=O)c1cccc(NC(=O)c2sc(-n3nc(C)c(CCC(C)C)c3C)nc2C)c1 | 53%
O=C(CSc1c2c(nc3ccc(Cl)cc13)CCCC2)N1CCN(c2ccc(Cl)cc2)CC1 | 31% (active)
COc1ccc2sc(C)[n+](CCO)c2c1 | 81%
Cc1nc(SCC(=O)Nc2ccccc2Cl)cc(-c2ccccc2)n1 | 56% (active)
CN1CCN(C(=O)C2CCCCC2C(=O)O)CC1 (stereo unspecified) | 78%
CN=CC1=C(O)C(C(=O)OC)C(C)(C)CC1=O (stereo unspecified) | 74%
CCCn1cnc2cc(NCc3ccccc3OCC)ccc21 | 35% (active)
Cc1cc(C)c(S(=O)(=O)Nc2ccc(-c3ccc(N4CCCCCC4)nn3)cc2)c(C)c1 | 84%
Cc1ccc(NC(=O)c2c(C)oc3ccc(O)c(CN(C)Cc4ccccc4)c23)c(C)c1 | 73%
COC(=O)c1ccccc1NC(=O)c1cc2c(-c3ccc(OC)c(OC)c3)nn(C)c2s1 | 97%
COc1cccc(-c2nnc(SCC(=O)N3CCc4ccccc43)o2)c1 | 70%
Cc1cccc(NC(=O)CC2Nc3cccc4cccc(c34)NC2=O)c1 (stereo unspecified) | 64%
CCN1CCN(C(=O)c2cnn(-c3cccc(Cl)c3)c2C2CCN(C(=O)OC(C)(C)C)CC2)CC1 | 74%
O=c1oc2ccc3ccccc3c2cc1-c1nnc(Nc2ccccc2)s1 | 84%
COc1ccccc1C(=O)Nc1nnc(SCc2cc(=O)c3cc(Cl)ccc3[nH]2)s1 | 62%
COc1ccc(Br)cc1CNC(=O)c1cc2c(=O)n(C)c3ccccc3c2s1 | 94%
CCOC(=O)c1oc2ccccc2c1CN(C)CCc1ccccc1 | 70%
COc1ccc2oc(-c3ccc(C)c(NC(=O)Cc4ccc(Cl)cc4)c3)nc2c1 | 151%
O=C(CCCn1c(=O)c2ccccc2n(Cc2cccc(F)c2)c1=O)NCc1ccccc1Cl | 74%

SMILES | survival
Cc1cc(Br)ccc1NC(=O)CCS(=O)(=O)c1cccc2nonc12 | 83%
Cc1nc2ccc(C(=O)N3CCN(Cc4ccccc4)CC3)cc2[nH]1 | 104%
Cc1ccc(Cn2c(CN3CCN(c4cccc(Cl)c4)CC3)nc3c2c(=O)n(C)c(=O)n3C)cc1 | 107%
Cc1ccc(CNC(=O)c2ccc(CSCc3c(F)cccc3Cl)o2)cc1 | 90%
CC(C)c1nn2c(=O)cc(COC(=O)c3ccc(NC(=O)COc4ccccc4)cc3)nc2s1 | 98%
CC(C)N(C(=O)c1cc2c(Cl)nc3ccccc3c2s1)C1CCCCC1 | 16% (active)
CCc1ccc(C2Sc3ccccc3NC3=C2C(=O)c2ccccc23)cc1 (stereo unspecified) | 104%
Cc1nc2ccc(S(=O)(=O)CCC(=O)Nc3ccc(Cl)cc3)cc2s1 | 44%
CSc1ccc(CCNC(=O)C2CCCN(S(=O)(=O)N(C)c3ccc(F)cc3)C2)cc1 (stereo unspecified) | 74%
COc1ccc(S(=O)(=O)Nc2cc3c(cc2NCc2ccccc2)n(C)c(=O)n3C)cc1 | 69%
Cc1ccc2nc(-c3ccc(NC(=O)COc4ccccc4)cc3)sc2c1 | 68%
Cc1ccc(N(Cc2cccs2)C(=O)C(C)Oc2ccc(Cl)c(C)c2)cc1 (stereo unspecified) | 58%
COc1cccc(-c2cc(C(F)(F)F)n3nc(-c4ccc(C)cc4)cc3n2)c1 | 142%
O=C(CCN1CCOCC1)N1N=C(c2ccccc2)CC1c1ccco1 (stereo unspecified) | 89%
Cc1nnc2c3ccccc3nc(Nc3cccc(O)c3)n12 | 101%
Cc1ccc2nc(Cl)c3cc(C(=O)NCCCN(C)Cc4ccccc4)sc3c2c1 | -9% (active)
COc1ccc(CC(=O)NC2CC(=O)N(c3cccc(F)c3)C2)cc1 (stereo unspecified) | 94%
CCC1CN(C(=O)N2CCC(C(=O)NCc3ccc(N(C)C)cc3)CC2)c2ccccc2O1 (stereo unspecified) | 73%
Cc1cccc(C(=O)Nc2ccc3oc(-c4ccncc4)nc3c2)c1 | 62%

SMILES | survival
CS(=O)(=O)N(CC(=O)Nc1cccnc1)c1ccc(Cl)cc1 | 91%
CCOc1ccc(OCC)c(NC(=O)c2csc3c2CCCC3)c1 | -2% (active)
COc1ccc(-c2noc(N3CCN(c4cccc(C)c4C)CC3)n2)cc1OC | 94%
CCOC(=O)CSc1nnc(COc2cccc(C)c2)o1 | 42% (active)
CCc1nnc(NC(=O)CSC2=NC(=O)C(NC(C)=O)C(=O)N2)s1 (stereo unspecified) | 99%
Cc1cccn2c(Nc3ccccc3)c(-c3ccc(N4CCOCC4)cc3)nc12 | 113%
CCCC1CC(C)(c2csc(NCC)n2)OC1=O (stereo unspecified) | 71% (active)
CCCNc1ccc(-c2nc(-c3ccco3)no2)cc1[N+](=O)[O-] | 57% (active)
CCOc1ccc(NC(=O)N(C(C)C)C2CCN(C(C)=O)CC2)cc1 | 76%
CCOC(=O)C1CCN(C(=O)c2ccc3c(c2)sc2nc(-c4ccc(C)cc4)cn23)CC1 | 98%
Cc1ccc(N(Cc2cccs2)C(=O)c2ccc(OC(C)C)cc2)cc1 | 95%
CCN(C(=O)Cn1ncc2c1-c1cc(C)ccc1OC2)c1cc(Cl)ccc1OC | 31% (active)
O=C(Nc1sc2c(c1C(=O)N1CCCCC1)CCCC2)c1ccccc1Cl | 69%
COc1ccc(C(=O)Nc2ccc(-c3nc4ncccc4o3)cc2)cc1 | 78%
Cc1ccc(CNC(=O)c2ccc3oc(=O)n(Cc4ccccc4)c3c2)cc1 | 64%
CCOc1ccc(-n2c(SCC(=O)NC3CCCCC3)nc3c([nH]c4ccccc43)c2=O)cc1 | 92%
CCCCc1nn2c(=O)cc(COC(=O)c3ccccc3C)nc2s1 | 83%
O=C(COc1cccc(Cl)c1)N1CCC(c2nc3ccccc3s2)CC1 | 44% (active)
